Values joined by “and” are separate entries in the source; they are usually repeats but may differ in a detail not shown here. Identical values can stand only once. Inconclusive results are not listed. Some structures have more than one record in an assay (separate samples or runs), and their calls can disagree. Active and inactive are the calls of the source. Rule for the calls, unless noted: active = hit-call score of the fitted dose curve at least 0.9, where 1 is the maximum; inconclusive = response in the unintended direction; inactive = score below 0.9.
How the values were obtained:
[1] = target: human Dopamine Transporter (DAT), SLC6A3 (gene 6531) (UniProt Q01959); test: NVS_TR_hDAT: NovaScreen (NVS) Transporter Assay for human Dopamine Transporter (DAT) (AID 2283374);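 note: activity means loss of bound radioligand signal relative to DMSO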
Chain of human Dopamine Transporter (DAT), SLC6A3 (gene 6531) (Q01959 whole entry, looked up): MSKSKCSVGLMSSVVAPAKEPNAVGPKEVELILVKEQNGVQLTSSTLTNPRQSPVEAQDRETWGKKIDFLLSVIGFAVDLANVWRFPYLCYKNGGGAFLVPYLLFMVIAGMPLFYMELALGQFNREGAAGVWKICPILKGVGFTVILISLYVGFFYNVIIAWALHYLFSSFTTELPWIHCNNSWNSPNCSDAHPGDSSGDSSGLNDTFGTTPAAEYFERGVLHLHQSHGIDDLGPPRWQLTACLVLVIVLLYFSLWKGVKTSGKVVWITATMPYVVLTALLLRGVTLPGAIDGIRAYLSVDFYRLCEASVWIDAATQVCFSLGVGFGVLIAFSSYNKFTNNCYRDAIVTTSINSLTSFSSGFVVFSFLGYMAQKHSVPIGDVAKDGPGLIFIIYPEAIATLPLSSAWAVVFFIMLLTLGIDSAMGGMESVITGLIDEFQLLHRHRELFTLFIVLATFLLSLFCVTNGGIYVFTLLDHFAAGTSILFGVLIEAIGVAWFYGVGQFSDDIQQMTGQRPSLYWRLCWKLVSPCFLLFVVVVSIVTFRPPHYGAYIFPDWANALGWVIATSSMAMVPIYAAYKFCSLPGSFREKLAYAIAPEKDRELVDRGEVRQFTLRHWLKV
Method in brief: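 Test chemicals were first screened in duplicate at 25 uM, with actives retested as concentration series. Displacement of a specific radioligand from cell-free human dopamine transporter was measured after 1 h by filtration and scintillation counting.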

[2] = target: rat Serotonin Transporter (SERT), Slc6a4 (gene 25553) (UniProt P31652); test: NVS_TR_rSERT: NovaScreen (NVS) Transporter Assay for rat Serotonin Transporter (SERT) (AID 2283375)
Chain of rat Serotonin Transporter (SERT), Slc6a4 (gene 25553) (P31652 whole entry, looked up): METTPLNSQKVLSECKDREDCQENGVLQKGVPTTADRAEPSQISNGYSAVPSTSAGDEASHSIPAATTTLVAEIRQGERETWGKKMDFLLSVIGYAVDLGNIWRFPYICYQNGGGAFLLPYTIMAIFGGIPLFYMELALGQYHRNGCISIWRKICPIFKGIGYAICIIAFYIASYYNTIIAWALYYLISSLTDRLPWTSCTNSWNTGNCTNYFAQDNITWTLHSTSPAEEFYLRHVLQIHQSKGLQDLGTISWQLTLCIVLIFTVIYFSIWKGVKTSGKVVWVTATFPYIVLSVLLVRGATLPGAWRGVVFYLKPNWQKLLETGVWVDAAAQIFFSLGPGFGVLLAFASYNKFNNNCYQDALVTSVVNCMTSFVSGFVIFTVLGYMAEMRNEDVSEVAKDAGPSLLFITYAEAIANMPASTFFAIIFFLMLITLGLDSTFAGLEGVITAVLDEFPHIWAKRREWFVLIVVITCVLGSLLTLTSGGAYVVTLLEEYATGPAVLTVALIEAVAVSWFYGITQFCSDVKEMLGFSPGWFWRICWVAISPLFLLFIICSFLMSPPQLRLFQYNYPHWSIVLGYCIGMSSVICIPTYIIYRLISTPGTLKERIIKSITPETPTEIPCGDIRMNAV
Method in brief: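 Filtration-based radiodetection quantified loss of specific radioligand binding in rat forebrain membranes after 1 hour of chemical exposure, relative to DMSO. Chemicals were first tested in duplicate at 25 uM.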

[3] = target: human Norepinephrine Transporter (NET), SLC6A2 (gene 6530) (UniProt P23975); test: NVS_TR_hNET: NovaScreen (NVS) Transporter Assay for human Norepinephrine Transporter (NET) (AID 2283377);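 note: cell-free membrane protein extracted from CHO cells expressing human NET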;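 for AC50: displacement of radioligand from human NET seen as loss of scintillation signal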
Chain of human Norepinephrine Transporter (NET), SLC6A2 (gene 6530) (P23975 whole entry, looked up): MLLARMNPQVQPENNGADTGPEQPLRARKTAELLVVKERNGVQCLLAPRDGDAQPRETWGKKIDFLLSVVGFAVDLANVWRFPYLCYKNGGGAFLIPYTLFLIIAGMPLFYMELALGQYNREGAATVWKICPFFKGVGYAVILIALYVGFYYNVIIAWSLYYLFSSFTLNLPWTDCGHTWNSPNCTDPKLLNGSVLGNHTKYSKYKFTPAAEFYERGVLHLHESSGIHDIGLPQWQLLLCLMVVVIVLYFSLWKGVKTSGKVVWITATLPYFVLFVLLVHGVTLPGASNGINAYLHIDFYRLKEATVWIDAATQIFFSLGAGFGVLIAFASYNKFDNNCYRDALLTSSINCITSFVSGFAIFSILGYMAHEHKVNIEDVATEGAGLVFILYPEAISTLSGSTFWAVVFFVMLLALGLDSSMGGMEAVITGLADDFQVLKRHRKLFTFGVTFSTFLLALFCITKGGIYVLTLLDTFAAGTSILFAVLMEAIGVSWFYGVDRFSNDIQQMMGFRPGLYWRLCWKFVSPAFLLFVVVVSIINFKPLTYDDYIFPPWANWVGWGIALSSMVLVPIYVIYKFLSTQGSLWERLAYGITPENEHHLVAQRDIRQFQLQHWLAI
Method in brief: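 Scintillation counts of filter-retained radioligand served as the readout, taken 1 h post-dosing in a cell-free CHO-derived system. Test chemicals ran first at 25 uM in duplicate; confirmed hits were retested across concentrations.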

[4] = target: Agonist Androgen Response Element (ARE), AR (gene 367) (UniProt P10275); test: OT_AR_ARELUC_AG_1440: Odyssey Thera (OT) 24-hour CHO-K1 Luciferase Assay for Agonist Androgen Response Element (ARE) (AID 2283379)
Chain of Agonist Androgen Response Element (ARE), AR (gene 367) (P10275 whole entry, looked up): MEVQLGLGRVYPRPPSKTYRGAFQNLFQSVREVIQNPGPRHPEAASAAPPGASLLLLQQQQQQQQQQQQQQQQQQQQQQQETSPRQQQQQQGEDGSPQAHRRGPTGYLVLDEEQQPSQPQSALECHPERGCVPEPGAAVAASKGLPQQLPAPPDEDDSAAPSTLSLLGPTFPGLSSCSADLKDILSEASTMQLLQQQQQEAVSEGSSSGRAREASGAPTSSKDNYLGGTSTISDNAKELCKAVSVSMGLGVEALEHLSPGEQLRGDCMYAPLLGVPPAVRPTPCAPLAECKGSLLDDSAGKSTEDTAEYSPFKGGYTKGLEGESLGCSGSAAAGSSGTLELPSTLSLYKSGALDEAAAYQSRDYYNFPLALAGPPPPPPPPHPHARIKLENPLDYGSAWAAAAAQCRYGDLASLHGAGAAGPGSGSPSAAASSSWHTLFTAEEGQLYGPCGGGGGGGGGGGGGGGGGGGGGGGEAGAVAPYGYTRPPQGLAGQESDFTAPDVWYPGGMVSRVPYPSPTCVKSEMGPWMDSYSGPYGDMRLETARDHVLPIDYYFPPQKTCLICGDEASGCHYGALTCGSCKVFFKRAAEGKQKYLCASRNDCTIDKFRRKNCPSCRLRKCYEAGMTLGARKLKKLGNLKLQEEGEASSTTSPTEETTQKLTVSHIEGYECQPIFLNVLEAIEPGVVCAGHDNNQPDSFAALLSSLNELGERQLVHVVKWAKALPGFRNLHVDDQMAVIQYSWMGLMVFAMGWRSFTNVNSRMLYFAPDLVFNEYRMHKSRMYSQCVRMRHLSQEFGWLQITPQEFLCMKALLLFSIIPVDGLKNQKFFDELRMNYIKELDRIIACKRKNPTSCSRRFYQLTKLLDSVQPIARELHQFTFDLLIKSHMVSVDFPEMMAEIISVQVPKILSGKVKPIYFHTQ
Method in brief: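 Agonist mode, 24 h exposure in CHO-K1 ARE-luciferase cells; values reflect luminescence induction over vehicle.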

[5] = target: Estrogen receptor beta (Homo sapiens) (UniProt Q92731); test: OT_ER_ERbERb_1440: Odyssey Thera (OT) 24-hour HEK293T Protein-Complementation Assay for Estrogen Receptor-beta/-beta Homodimer (AID 2283380);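 note: fluorescence gain from ER beta LBD homodimer complementation read by laser scanning cytometry; scored as signal increase over DMSO baseline for both agonists and antagonists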
Chain of Estrogen receptor beta (Homo sapiens) (Q92731 whole entry, looked up, the tested form may be a part): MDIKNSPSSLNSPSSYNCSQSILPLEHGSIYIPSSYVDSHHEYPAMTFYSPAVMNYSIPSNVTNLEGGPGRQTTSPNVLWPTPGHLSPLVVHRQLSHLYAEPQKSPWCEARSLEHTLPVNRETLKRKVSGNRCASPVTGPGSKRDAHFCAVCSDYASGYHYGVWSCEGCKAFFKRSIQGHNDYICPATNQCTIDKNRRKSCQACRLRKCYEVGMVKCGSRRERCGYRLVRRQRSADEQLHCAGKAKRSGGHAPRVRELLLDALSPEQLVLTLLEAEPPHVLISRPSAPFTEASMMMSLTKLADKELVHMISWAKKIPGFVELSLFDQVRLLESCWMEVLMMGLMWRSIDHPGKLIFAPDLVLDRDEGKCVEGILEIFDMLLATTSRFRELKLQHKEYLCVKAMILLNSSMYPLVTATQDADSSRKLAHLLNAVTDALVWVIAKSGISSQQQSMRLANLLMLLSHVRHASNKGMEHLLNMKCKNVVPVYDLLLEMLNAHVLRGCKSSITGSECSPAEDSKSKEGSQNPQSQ
Method in brief: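 Fluorescence increase, nuclear for agonists or whole-cell for antagonists, relative to DMSO vehicle, quantified by laser scanning cytometer after fixation and Draq5 staining. Readout from 24 h treatment of HEK293T cells carrying complementation-paired ER beta LBD (aa 310-547).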

[6] = target: Estrogen receptor (Homo sapiens) (UniProt P03372); test: OT_ERa_GFPERaERE_0480: Odyssey Thera (OT) 8-hour HeLa Transcription Induction Assay for Estrogen Receptor (AID 2283381; active = hit-call score of the fitted dose curve at least 0.9, where 1 is the maximum; inactive = score below 0.9)
Chain of Estrogen receptor (Homo sapiens) (P03372 whole entry, looked up): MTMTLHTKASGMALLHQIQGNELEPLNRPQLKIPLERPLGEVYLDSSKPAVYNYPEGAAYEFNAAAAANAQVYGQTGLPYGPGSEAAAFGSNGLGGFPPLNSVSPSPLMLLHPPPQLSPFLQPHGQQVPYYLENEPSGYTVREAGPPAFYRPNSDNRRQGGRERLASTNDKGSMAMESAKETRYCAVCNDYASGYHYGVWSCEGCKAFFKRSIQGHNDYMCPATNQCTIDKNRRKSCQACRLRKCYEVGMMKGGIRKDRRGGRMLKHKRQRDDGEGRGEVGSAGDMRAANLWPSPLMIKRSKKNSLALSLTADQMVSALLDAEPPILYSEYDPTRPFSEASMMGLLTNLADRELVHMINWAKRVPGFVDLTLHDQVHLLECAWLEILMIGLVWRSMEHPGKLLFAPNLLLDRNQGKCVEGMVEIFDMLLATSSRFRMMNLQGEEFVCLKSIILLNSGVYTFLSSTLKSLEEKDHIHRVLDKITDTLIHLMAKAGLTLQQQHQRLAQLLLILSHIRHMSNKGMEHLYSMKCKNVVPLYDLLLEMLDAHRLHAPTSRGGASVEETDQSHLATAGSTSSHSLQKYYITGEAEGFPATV
Method in brief: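 Fluorescent reporter signal, imaged by microscopy and scored with image-analysis algorithms, was taken 8 h after chemical dosing of HeLa cells; activity was fitted upward relative to DMSO.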

[7] = target: Estrogen receptor (Homo sapiens) (UniProt P03372); test: OT_ERa_GFPERaERE_0120: Odyssey Thera (OT) 2-hour HeLa Transcription Induction Assay for Estrogen Receptor (AID 2283382)
Method in brief: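 HeLa, 384-well, 2 h chemical exposure; GFP reporter induction (ERE), fluorescence microscopy; high content image analysis; positive fitting direction vs DMSO.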

[8] = target: Bile acid receptor (Homo sapiens) (UniProt Q96RI1); test: OT_FXR_FXRSRC1_0480: Odyssey Thera (OT) 8-hour HEK293T Protein-Complementation Assay for Farnesoid X receptor/SRC-1 Co-activator (AID 2283383)
Chain of Bile acid receptor (Homo sapiens) (Q96RI1 whole entry, looked up, the tested form may be a part): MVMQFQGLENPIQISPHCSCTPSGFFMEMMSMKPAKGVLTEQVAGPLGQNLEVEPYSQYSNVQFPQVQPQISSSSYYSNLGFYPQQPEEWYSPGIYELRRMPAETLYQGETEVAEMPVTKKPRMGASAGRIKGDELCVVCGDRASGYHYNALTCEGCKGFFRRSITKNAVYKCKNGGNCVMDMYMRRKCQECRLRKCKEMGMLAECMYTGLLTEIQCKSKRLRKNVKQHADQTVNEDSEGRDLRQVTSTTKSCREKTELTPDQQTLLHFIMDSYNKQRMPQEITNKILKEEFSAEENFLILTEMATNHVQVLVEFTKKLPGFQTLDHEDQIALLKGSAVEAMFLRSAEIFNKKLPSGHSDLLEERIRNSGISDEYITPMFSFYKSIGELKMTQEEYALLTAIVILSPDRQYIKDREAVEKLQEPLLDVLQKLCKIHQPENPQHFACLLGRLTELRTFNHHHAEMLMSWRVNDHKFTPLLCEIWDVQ
Method in brief: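 Human kidney HEK293T cells carried FXR/SRC-1 fragment-complementation constructs. Compounds were added and incubated 8 h. Reporter reassembly upon receptor–co-activator interaction was then quantified by fluorescence, with curves fitted in the positive direction relative to DMSO.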

[9] = target: mouse Estrogen Receptor alpha (Era), Esr1 (gene 13982) (UniProt P19785); test: NVS_NR_mERa: NovaScreen (NVS) Nuclear Receptor Binding Assay for mouse Estrogen Receptor alpha (Era) (AID 2283378);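 note: hit means loss of bound radioligand signal relative to DMSO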
Chain of mouse Estrogen Receptor alpha (Era), Esr1 (gene 13982) (P19785 whole entry, looked up): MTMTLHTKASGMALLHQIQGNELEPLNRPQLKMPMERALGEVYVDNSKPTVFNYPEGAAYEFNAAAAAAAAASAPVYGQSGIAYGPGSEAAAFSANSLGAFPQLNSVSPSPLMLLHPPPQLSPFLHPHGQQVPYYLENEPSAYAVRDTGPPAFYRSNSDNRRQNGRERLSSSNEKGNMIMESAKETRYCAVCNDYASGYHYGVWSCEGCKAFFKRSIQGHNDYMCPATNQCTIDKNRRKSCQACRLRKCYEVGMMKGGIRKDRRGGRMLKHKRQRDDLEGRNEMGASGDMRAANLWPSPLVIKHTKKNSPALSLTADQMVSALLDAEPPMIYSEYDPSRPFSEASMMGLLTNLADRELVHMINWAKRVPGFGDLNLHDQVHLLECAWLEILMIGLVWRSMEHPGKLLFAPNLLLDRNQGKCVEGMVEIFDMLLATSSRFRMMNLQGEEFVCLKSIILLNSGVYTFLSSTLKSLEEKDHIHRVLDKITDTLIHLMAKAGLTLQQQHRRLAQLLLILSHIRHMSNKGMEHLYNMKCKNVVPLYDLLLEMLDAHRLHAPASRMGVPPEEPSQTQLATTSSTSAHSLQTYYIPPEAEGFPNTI
Method in brief: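 Extracted mouse Era incubated with tritiated or iodinated radioligand plus test chemical, 18 h. Bound fraction separated on filters, counted by scintillation. DMSO = negative control/baseline; duplicate single-point at 25 uM, then concentration-response follow-up.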

[10] = tested on: rat Norepinephrine Transporter (NET), gene 83511; test: NVS_TR_rNET: NovaScreen (NVS) Transporter Assay for rat Norepinephrine Transporter (NET) (AID 2283373)
Method in brief: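 Rat forebrain membranes; radioligand binding measured by filter-based scintillation counting 1 hour after dosing. Loss of specific binding versus DMSO baseline scored; primary screen in duplicate at 25 uM, actives followed up in concentration series.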

CN(C)c1ccc(C(=C2C=CC(=[N+](C)C)C=C2)c2ccc(N(C)C)cc2)cc1
AC50 [1]: 4.25 µM (active)
AC50 [2]: 7.04 µM (active)
AC50 [3]: 4.79 µM (active)
outcome [4]: inactive
outcome [5]: inactive
outcome [6]: inactive
outcome [7]: inactive

c1ccc(C[n+]2cccc3ccccc32)cc1
AC50 [1]: 9.52 µM (active)
AC50 [2]: 6.24 µM (active)
AC50 [3]: 15.4 µM (active)
outcome [5]: inactive
outcome [6]: inactive
outcome [7]: inactive
outcome [8]: inactive

CCCCCCCCCCCC[N+](C)(C)C
AC50 [1]: 10.5 µM (active)
AC50 [2]: 13.7 µM (active)
AC50 [3]: 7.96 µM (active)
outcome [5]: inactive

Cc1cc(F)ccc1-c1cc(N2CC[C@@H](O)[C@H]2CO)ncc1N(C)C(=O)C(C)(C)c1cc(C(F)(F)F)cc(C(F)(F)F)c1
AC50 [3]: 5.97 µM (active)
outcome [4]: inactive
outcome [5]: inactive
outcome [6]: inactive
outcome [7]: inactive

CCCCCCCCN(C)CCCCCCCC
outcome [9]: inactive
outcome [4]: inactive
outcome [6]: inactive
outcome [7]: inactive

Clc1cc(Cl)c2c(c1)N=C1CCCCCN1C2
AC50 [10]: 4.16 µM (active)
AC50 [1]: 4.92 µM (active)
AC50 [3]: 3.55 µM (active)
outcome [6]: inactive
outcome [7]: inactive

CCN(CC)C(=O)c1cc(S(=O)(=O)Cc2ccccc2)c(N2CCC(c3ccccc3)CC2)cc1N(CC)CCN(C)C
AC50 [1]: 5.63 µM (active)
AC50 [3]: 10.4 µM (active)
AC50 [9]: 2.54 µM (active)
outcome [5]: inactive
outcome [6]: inactive
AC50 [7]: 19 µM (active)
AC50 [8]: 4.46 µM (active)

O=C1c2ccccc2C(=O)N1CCc1noc(-c2ccc(CN3CCCCCC3)s2)n1
AC50 [10]: 7.26 µM (active)
AC50 [2]: 9.05 µM (active)
AC50 [3]: 6.14 µM (active)
outcome [6]: inactive
outcome [7]: inactive

CCCCCCCCCCCO
outcome [9]: inactive
outcome [5]: inactive
outcome [6]: inactive
outcome [7]: inactive
outcome [8]: inactive

CC(C)(C)c1cc(/C=C2\SC(N)=NC2=O)cc(C(C)(C)C)c1O
outcome [9]: inactive
outcome [5]: inactive
outcome [6]: inactive
outcome [7]: inactive

CCCCCCCCCC(=O)O
outcome [1]: inactive
outcome [4]: inactive

CCCOC(=O)c1cc(O)c(O)c(O)c1
AC50 [1]: 10.8 µM (active)
outcome [9]: inactive
AC50 [5]: 12.7 µM (active)
outcome [6]: inactive
outcome [7]: inactive
outcome [8]: inactive

O=C(OCCCCCCOC(=O)c1ccccc1)c1ccccc1
outcome [3]: inactive
outcome [6]: inactive
outcome [7]: inactive
AC50 [8]: 50 µM (active)

Clc1ccccc1C(c1ccccc1)(c1ccccc1)n1ccnc1
outcome [3]: inactive
outcome [9]: inactive
outcome [5]: inactive
AC50 [6]: 79 µM (active)
outcome [7]: inactive

NCc1cccc(C2CCN(C(=O)c3ccc(C#Cc4ccccc4F)o3)CC2)c1
AC50 [10]: 18.9 µM (active)
AC50 [1]: 1.79 µM (active)
AC50 [2]: 16.7 µM (active)
AC50 [3]: 4.42 µM (active)
outcome [4]: inactive
outcome [6]: inactive
AC50 [7]: 12 µM (active)

COc1ccc2cc(S(=O)(=O)N[C@H](CC(=O)N[C@H](Cc3ccc(CN4[C@H](C)CCC[C@@H]4C)cc3)C(=O)N(C)C(C)C)c3ccc4c(c3)OCO4)ccc2c1
AC50 [1]: 12.1 µM (active)
outcome [9]: inactive
AC50 [6]: 15.8 µM (active)
AC50 [7]: 28.6 µM (active)
AC50 [8]: 11.1 µM (active)

CCOC(=O)O[C@H](C)OC(=O)c1ccc2c(c1)cc(C(=O)NC1CCN(C(C)C)CC1)n2Cc1cc(-c2ccc(Cl)s2)on1
AC50 [10]: 15.5 µM (active)
AC50 [1]: 3.21 µM (active)
AC50 [3]: 1.95 µM (active)
outcome [5]: inactive
AC50 [6]: 19.6 µM (active)
AC50 [7]: 23.8 µM (active)

COCC(C)OCC(C)OCC(C)O (stereo not given)
outcome [4]: inactive
outcome [5]: inactive
outcome [6]: inactive
outcome [7]: inactive

Oc1ccc2ccccc2c1
AC50 [10]: 7.87 µM (active)
AC50 [1]: 10.1 µM (active)
AC50 [2]: 8.73 µM (active)
AC50 [3]: 7.32 µM (active)
AC50 [4]: 1.64 µM (active)
AC50 [5]: 45.7 µM (active)

Cc1occc1C(=O)Nc1ccc(C(=O)N2CCC(F)(F)/C(=C\C(=O)N3CCC(N4CCCCC4)CC3)c3ccccc32)cc1
outcome [4]: inactive
outcome [5]: inactive
outcome [6]: inactive
outcome [7]: inactive

C[C@]12CC[C@@H]3c4ccc(O)cc4CC[C@H]3[C@@H]1CC[C@H]2O
AC50 [1]: 0.252 µM (active)

CC(=O)N1CCN(c2ccc(OC[C@H]3CO[C@](Cn4ccnc4)(c4ccc(Cl)cc4Cl)O3)cc2)CC1
AC50 [1]: 11.2 µM (active)
AC50 [3]: 9.91 µM (active)
outcome [9]: inactive
outcome [5]: inactive
AC50 [6]: 81.2 µM (active)
AC50 [7]: 94 µM (active)

Cc1cn([C@H]2C[C@H](N=[N+]=[N-])[C@@H](CO)O2)c(=O)[nH]c1=O
outcome [3]: inactive
outcome [6]: inactive
outcome [7]: inactive
outcome [8]: inactive

CC/C(=C(/CC)c1ccc(O)cc1)c1ccc(O)cc1
AC50 [1]: 16.2 µM (active)
outcome [3]: inactive
outcome [8]: inactive

CCCCCc1ccc(N)cc1
AC50 [1]: 8.47 µM (active)
AC50 [9]: 0.0459 µM (active)
outcome [9]: inactive
outcome [5]: inactive
outcome [6]: inactive
outcome [7]: inactive

CN(C)C(=O)C1(N2CCCCC2)CCN(CC[C@@]2(c3ccc(Cl)c(Cl)c3)CN(C(=O)c3ccccc3)CCO2)CC1
AC50 [10]: 13.5 µM (active)
AC50 [1]: 2.76 µM (active)
AC50 [3]: 2.33 µM (active)
AC50 [9]: 0.203 µM (active)
outcome [4]: inactive
AC50 [6]: 16.8 µM (active)
AC50 [7]: 14.8 µM (active)

CCCCOC(=O)c1ccc(O)cc1
AC50 [3]: 13.9 µM (active)
outcome [4]: inactive
AC50 [5]: 4.49 µM (active) and 5.81 µM (active) and 6.38 µM (active)
AC50 [8]: 50 µM (active) and 31 µM (active)

CCCCCCCCOC(=O)c1cc(O)c(O)c(O)c1
AC50 [1]: 19.9 µM (active)
AC50 [3]: 5.24 µM (active)
AC50 [9]: 11.3 µM (active)
AC50 [5]: 11.6 µM (active)
AC50 [6]: 50 µM (active)
AC50 [7]: 3.33 µM (active)
AC50 [8]: 63.6 µM (active)

CN1C(=O)N(c2ccccc2Br)Cc2cnc(Nc3ccc4c(c3)OCC(CO)O4)nc21 (stereo not given)
AC50 [3]: 4.72 µM (active)
outcome [5]: inactive
AC50 [6]: 55.4 µM (active)
outcome [7]: inactive
AC50 [8]: 0.34 µM (active)

O=C=NCCCCCCN=C=O
AC50 [1]: 16.3 µM (active)
outcome [5]: inactive
outcome [6]: inactive
outcome [7]: inactive

O=c1[nH]sc2ccccc12
AC50 [1]: 21.4 µM (active)
outcome [5]: inactive
AC50 [6]: 91.7 µM (active)
outcome [7]: inactive

COc1cc(C(=O)NC2CCN(C)CC2)ccc1Nc1ncc2c(n1)N(C1CCCC1)CC(F)(F)C(=O)N2C
AC50 [10]: 9.31 µM (active)
AC50 [1]: 8.6 µM (active)
outcome [2]: inactive
AC50 [3]: 23.2 µM (active)
AC50 [9]: 1.49 µM (active)
AC50 [5]: 1.94 µM (active)
outcome [6]: inactive
outcome [7]: inactive
AC50 [8]: 11 µM (active)

CC(C)(c1cc(Br)c(O)c(Br)c1)c1cc(Br)c(O)c(Br)c1
outcome [9]: inactive
outcome [5]: inactive
AC50 [8]: 70 µM (active)

CN(C[C@@H](CC[N+]12CCC(C3CCCCC3)(CC1)CC2)c1ccc(Cl)c(Cl)c1)C(=O)c1cc(C(F)(F)F)cc(C(F)(F)F)c1
AC50 [1]: 1.95 µM (active)
AC50 [2]: 16.7 µM (active)
AC50 [3]: 1.38 µM (active)
outcome [9]: inactive
outcome [4]: inactive
outcome [5]: inactive
AC50 [6]: 12.4 µM (active)
outcome [7]: inactive
AC50 [8]: 85.4 µM (active)

O=C(Nc1ccc(Cl)cc1)Nc1ccc(Cl)c(Cl)c1
outcome [3]: inactive
outcome [9]: inactive
AC50 [4]: 0.336 µM (active)
outcome [5]: inactive
outcome [6]: inactive
outcome [7]: inactive
outcome [8]: inactive

COc1cccc([C@H](O)C2CCN(CCc3ccc(F)cc3)CC2)c1OC
AC50 [2]: 8.09 µM (active)
outcome [5]: inactive
outcome [6]: inactive
outcome [7]: inactive
outcome [8]: inactive

C[C@]12CC[C@@H]3c4ccc(O)cc4CC[C@H]3[C@@H]1CCC2=O
AC50 [2]: 4.96 µM (active)
AC50 [9]: 7.03 nM (active) [middle of 4 runs]
outcome [9]: inactive
outcome [8]: inactive

Reference: PubChem BioAssay (EPA / NIEHS)
